Assay results reported in ChEMBL document CHEMBL1157539, “Thousands of chemical starting points for antimalarial lead identification” (Nature, 2010).

Tested on: Plasmodium falciparum
Test: GSK_TCMDC: Inhibition of Plasmodium falciparum 3D7 in whole red blood cells, using parasite LDH activity as an index of growth. Test compounds present at 2uM
Format: functional

**Q.** `CCn1cc(CN2C(=O)C(c3ccccc3)(c3ccccc3)N=C2N)cn1.O=CO` was tested. Which Inhibition did it give?
**A.** 95%

**Q.** For `CCNc1cc(C(=O)NC(Cc2ccccc2)C(O)CNC(C)(C)CCCC(C)C)c(F)c(N2CCCS2(=O)=O)c1.O=CO` (configuration not stated), which Inhibition is on record?
**A.** 98%

**Q.** Which Inhibition does the source give for `COc1ccccc1CNc1ncc(-c2ccsc2)c(-c2nccs2)n1` here?
**A.** 91%

Tested on: Plasmodium falciparum
Test: GSK_TCMDC: Inhibition of Plasmodium falciparum Dd2 in whole red blood cells, using parasite LDH activity as an index of growth. Test compounds present at 2uM
Format: functional

**Q.** Which Inhibition does the source give for `CCOC(=O)c1nc(-c2cc(Cl)nc(Cl)c2)[nH]c1NC(=S)NCc1ccc(NS(C)(=O)=O)cc1` here?
**A.** 98%

**Q.** With `Cc1ccc(NC(=O)c2ccc(CN3CCCN(Cc4cccc(O)c4)CC3)cc2)cc1F.O=C(O)C(F)(F)F` as the compound, how does the Inhibition read?
**A.** 31%

**Q.** How did the Inhibition turn out when `N#Cc1ccc2[nH]c(-c3cc(-c4cccc(F)c4)cnc3N)nc2c1.O=C(O)C(F)(F)F` was run?
**A.** 93%

**Q.** How did the Inhibition turn out when `Nc1ncc(-c2ccccc2)cc1/C=C/c1cccnc1` was run?
**A.** 9%

**Q.** `CC(C)COc1ccc(Cl)cc1Cc1ccc(-c2nc3ccc(F)c(F)c3[nH]2)o1` was tested. Which Inhibition did it give?
**A.** 85%

**Q.** How did the Inhibition turn out when `CC(C)c1sc(N2CCN(C)CC2)nc1C(=O)Nc1cccc2c1CCCC2.O=C(O)C(F)(F)F` was run?
**A.** 50%

**Q.** With `COc1cccc(-c2cc3nc4c(c(NCCCn5ccnc5)n3n2)CCCC4)c1` as the compound, how does the Inhibition read?
**A.** 66%

**Q.** With `Cc1cc(N2CCCC2)nc(Nc2ccc(NC(=O)Cc3ccccc3)cc2)n1` as the compound, how does the Inhibition read?
**A.** 72%

**Q.** Which Inhibition does the source give for `COc1ccc2cc(C=NNc3nc4ccccc4[nH]3)c(Cl)nc2c1` here?
**A.** 90%

**Q.** With `CCOc1ccc2nc3cc(NC(=O)c4ccco4)ccc3c(N)c2c1` as the compound, how does the Inhibition read?
**A.** 56%

**Q.** Which Inhibition does the source give for `CC(C)(C)c1cc(NC(=O)c2ccc(Cl)c([N+](=O)[O-])c2)cc(C(C)(C)C)c1` here?
**A.** 7%

**Q.** Which Inhibition does the source give for `Cc1noc(C)c1-c1cccc(CNCc2cccc(-c3cccc(-c4nc5cccc(C)c5[nH]4)c3)c2)c1.O=C(O)C(F)(F)F` here?
**A.** 66%

**Q.** Which Inhibition does the source give for `CN1CCN(Cc2c(O)ccc3c(=O)c(Oc4ccc(C(C)(C)C)cc4)c(C(F)(F)F)oc23)CC1` here?
**A.** 88%

**Q.** `COc1cccc(-n2ncc3c(N/N=C/c4ccc(CN(C)CCN(C)C)cc4)ncnc32)c1` was tested. Which Inhibition did it give?
**A.** 91%

**Q.** `COc1ccc(NC(=O)[C@H](CC(C)C)Nc2cc(C)nc(Nc3ccccc3)n2)cc1.O=C(O)C(F)(F)F` was tested. Which Inhibition did it give?
**A.** 92%

**Q.** With `N#Cc1c(N2CCN(c3ccc(F)cc3)CC2)nc(N)c2c(N)nc3c(c12)CC(=O)N3C1CC1` as the compound, how does the Inhibition read?
**A.** 82%

**Q.** How did the Inhibition turn out when `CC(C)(C)C(=O)Oc1ccc(CC2NCCc3cc(OC(=O)C(C)(C)C)c(OC(=O)C(C)(C)C)cc32)cc1OC(=O)C(C)(C)C` (configuration not stated) was run?
**A.** 96%

**Q.** For `Cn1nc(-c2cccc(CN[C@@H]3CCc4ccc(O)cc43)c2)c2cnc(NCCCN3CCCC3)nc21`, which Inhibition is on record?
**A.** 0%

**Q.** How did the Inhibition turn out when `CC1(C)[C@H]2CC[C@@H](CNc3nc(NCCc4c[nH]cn4)nc(NCc4cc(F)ccc4F)n3)[C@@H]1C2` was run?
**A.** 91%

**Q.** With `C[C@@H](Oc1cc(-n2cnc3ccc(NC(=O)NC(C)(C)C)cc32)sc1C(N)=O)c1ccccc1Cl` as the compound, how does the Inhibition read?
**A.** 97%

**Q.** `CO/C(=C\C=C\c1cc2cc(Cl)c(Cl)cc2[nH]1)C(=O)NCCCNCCN(C)c1ccccc1` was tested. Which Inhibition did it give?
**A.** 55%

**Q.** Which Inhibition does the source give for `CC(Cc1ccc(C(=O)N2CCN(C(=O)c3ccc(CC(C)NCCc4cccc(Cl)c4)cc3)CC2)cc1)NCCc1cccc(Cl)c1` (configuration not stated) here?
**A.** 85%

**Q.** With `c1cn(-c2ccc(CNc3nccc(Nc4ccc(OCCN5CCOCC5)cc4)n3)cc2)cn1` as the compound, how does the Inhibition read?
**A.** 3%

**Q.** Which Inhibition does the source give for `Br.NCC(=O)NC12CC3CC(CC(C3)C1)C2` here?
**A.** 0%

**Q.** `CN(C)CCCNc1nccc(N(C)c2ccc(NC(=O)Nc3cc(C(F)(F)F)ccc3F)cc2)n1.O=C(O)C(F)(F)F` was tested. Which Inhibition did it give?
**A.** 25%

**Q.** Which Inhibition does the source give for `COc1ccc(-c2ncnc(C(F)(F)F)c2-c2ccc(Cl)cc2)c(O)c1` here?
**A.** 22%

**Q.** `CC1CN(c2cnn(Cc3ccc(NC(=O)Nc4ccc(F)cc4[N+](=O)[O-])cc3)c(=O)c2Cl)CC(C)N1.O=C(O)C(F)(F)F` (configuration not stated) was tested. Which Inhibition did it give?
**A.** 10%

**Q.** How did the Inhibition turn out when `O=C(NCc1cccc2ccccc12)C(c1cc2ccccc2o1)N1CCN(C(c2ccccc2)c2ccccc2)CC1` (configuration not stated) was run?
**A.** 90%

**Q.** For `COc1ccc(OC)c(-c2ccc(O)c(CNCC(C)c3ccccc3)c2)c1` (configuration not stated), which Inhibition is on record?
**A.** 96%

**Q.** For `Cl.c1cc(-c2cc3ccc(C4=NCCN4)cc3[nH]2)ccc1C1=NCCN1`, which Inhibition is on record?
**A.** 99%

**Q.** `COc1cc(Cc2cnc(N)nc2N)c2c(c1OC)OC(C)C=C2` (configuration not stated) was tested. Which Inhibition did it give?
**A.** 1%

**Q.** With `Cc1ccccc1OCC(=O)Nc1ccc(-c2nc3cc4ccccc4cc3[nH]2)cc1` as the compound, how does the Inhibition read?
**A.** 51%

**Q.** `O=C1COc2ccc3ccccc3c21` was tested. Which Inhibition did it give?
**A.** 3%

**Q.** With `C=CCNS(=O)(=O)c1ccc(NC(=O)C(C)Oc2ccc([N+](=O)[O-])cc2)cc1` (configuration not stated) as the compound, how does the Inhibition read?
**A.** 100%
